Columns and labels:
Assay in all cases: SPOT peptide array binding signal intensity (averaged, normalized) (arbitrary units (background-subtracted, floor 0; scale differs between SH3 domains)); higher = stronger binding of the SH3 domain to the peptide
[1] = biological target: AgAbp1
In short: (§1)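 Cellulose membranes carried synthetic 15-mer peptides with cysteines swapped for serines. These were incubated overnight at 4°C with 10 μg/ml of GST-fused SH3 domains from four yeast species in TBS-based blocking buffer. Binding signal, detected with anti-GST antibody and quantified in Genespotter, is the normalized, background-subtracted spot intensity averaged over replicates, in arbitrary units specific to each domain.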

[2] = biological target: AgBbc1
In short: as §1

[3] = biological target: AgBem1-D1
In short: as §1

[4] = biological target: AgBzz1-D1
In short: as §1

[5] = biological target: AgBzz1-D2
In short: as §1

[6] = biological target: AgCyk3
In short: as §1

[7] = biological target: AgFus1
In short: as §1

[8] = biological target: AgHof1
In short: as §1

[9] = biological target: AgHse1
In short: as §1

[10] = biological target: AgLsb1
In short: as §1

[11] = biological target: AgLsb4
In short: as §1

[12] = biological target: AgMyo5
In short: as §1

[13] = biological target: AgNbp2
In short: as §1

[14] = biological target: AgRvs167
In short: as §1

[15] = biological target: AgSho1
In short: as §1

[16] = biological target: AgSla1-D1-D2
In short: as §1

[17] = biological target: AgSla1-D3
In short: as §1

[18] = biological target: CaAbp1-D1
In short: as §1

[19] = biological target: CaAbp1-D2
In short: as §1

[20] = biological target: CaBbc1
In short: as §1

[21] = biological target: CaBem1-D1
In short: as §1

[22] = biological target: CaBzz1-D1
In short: as §1

[23] = biological target: CaBzz1-D2
In short: as §1

[24] = biological target: CaCyk3
In short: as §1

[25] = biological target: CaFus1
In short: as §1

[26] = biological target: CaHof1
In short: as §1

[27] = biological target: CaHse1
In short: as §1

[28] = biological target: CaLsb1
In short: as §1

[29] = biological target: CaLsb4
In short: as §1

[30] = biological target: CaMyo5
In short: as §1

[31] = biological target: CaNbp2
In short: as §1

[32] = biological target: CaRvs167
In short: as §1

[33] = biological target: CaRvs167-3
In short: as §1

[34] = biological target: CaSho1
In short: as §1

[35] = biological target: CaSla1-D1-D2
In short: as §1

[36] = biological target: CaSla1-D3
In short: as §1

[37] = biological target: ScAbp1
In short: as §1

[38] = biological target: ScBbc1
In short: as §1

[39] = biological target: ScBem1-D1
In short: as §1

[40] = biological target: ScBzz1-D1
In short: as §1

[41] = biological target: ScBzz1-D2
In short: as §1

[42] = biological target: ScCyk3
In short: as §1

[43] = biological target: ScFus1
In short: as §1

[44] = biological target: ScHof1
In short: as §1

[45] = biological target: ScHse1
In short: as §1

[46] = biological target: ScLsb1
In short: as §1

[47] = biological target: ScLsb2
In short: as §1

[48] = biological target: ScLsb3
In short: as §1

[49] = biological target: ScLsb4
In short: as §1

[50] = biological target: ScMyo3
In short: as §1

[51] = biological target: ScMyo5
In short: as §1

[52] = biological target: ScNbp2
In short: as §1

[53] = biological target: ScPex13
In short: as §1

[54] = biological target: ScRvs167
In short: as §1

[55] = biological target: ScSho1
In short: as §1

[56] = biological target: ScSla1-D1-D2
In short: as §1

[57] = biological target: ScSla1-D3
In short: as §1

[58] = biological target: SpAbp1-D1
In short: as §1

[59] = biological target: SpBbc1
In short: as §1

[60] = biological target: SpBzz1-D1
In short: as §1

[61] = biological target: SpBzz1-D2
In short: as §1

[62] = biological target: SpCyk3
In short: as §1

[63] = biological target: SpHof1
In short: as §1

[64] = biological target: SpHof1-2
In short: as §1

[65] = biological target: SpHof1-3
In short: as §1

[66] = biological target: SpHse1
In short: as §1

[67] = biological target: SpLsb1
In short: as §1

[68] = biological target: SpLsb4
In short: as §1

[69] = biological target: SpMyo1
In short: as §1

[70] = biological target: SpNbp2
In short: as §1

[71] = biological target: SpPex13
In short: as §1

[72] = biological target: SpRvs167
In short: as §1

[73] = biological target: SpSla1-D1-D2
In short: as §1

[74] = biological target: SpSla1-D3
In short: as §1

## KDKKTKPTPPPKPSH
[1]
  SPOT peptide array binding signal intensity: 494
[2]
  SPOT peptide array binding signal intensity: 26.8
[3]
  SPOT peptide array binding signal intensity: 60.5
[4]
  SPOT peptide array binding signal intensity: 42
[5]
  SPOT peptide array binding signal intensity: 48
[6]
  SPOT peptide array binding signal intensity: ≤ 0
[7]
  SPOT peptide array binding signal intensity: ≤ 0
[8]
  SPOT peptide array binding signal intensity: 19.5
[9]
  SPOT peptide array binding signal intensity: 29
[10]
  SPOT peptide array binding signal intensity: ≤ 0
[11]
  SPOT peptide array binding signal intensity: ≤ 0
[12]
  SPOT peptide array binding signal intensity: ≤ 0
[13]
  SPOT peptide array binding signal intensity: ≤ 0
[14]
  SPOT peptide array binding signal intensity: 1.5
[15]
  SPOT peptide array binding signal intensity: 34.5
[16]
  SPOT peptide array binding signal intensity: 7
[17]
  SPOT peptide array binding signal intensity: 4
[18]
  SPOT peptide array binding signal intensity: 275
[19]
  SPOT peptide array binding signal intensity: 226
[20]
  SPOT peptide array binding signal intensity: 132
[21]
  SPOT peptide array binding signal intensity: 0.5
[22]
  SPOT peptide array binding signal intensity: 1220
[23]
  SPOT peptide array binding signal intensity: 715
[24]
  SPOT peptide array binding signal intensity: ≤ 0
[25]
  SPOT peptide array binding signal intensity: ≤ 0
[26]
  SPOT peptide array binding signal intensity: 1.5
[27]
  SPOT peptide array binding signal intensity: 2
[28]
  SPOT peptide array binding signal intensity: 1
[29]
  SPOT peptide array binding signal intensity: ≤ 0
[30]
  SPOT peptide array binding signal intensity: 2.25
[31]
  SPOT peptide array binding signal intensity: 0.5
[32]
  SPOT peptide array binding signal intensity: 1.5
[33]
  SPOT peptide array binding signal intensity: 4.5
[34]
  SPOT peptide array binding signal intensity: 6
[35]
  SPOT peptide array binding signal intensity: 10
[36]
  SPOT peptide array binding signal intensity: 2
[37]
  SPOT peptide array binding signal intensity: 735
[38]
  SPOT peptide array binding signal intensity: ≤ 0
[39]
  SPOT peptide array binding signal intensity: 9
[40]
  SPOT peptide array binding signal intensity: ≤ 0
[41]
  SPOT peptide array binding signal intensity: 79
[42]
  SPOT peptide array binding signal intensity: 1
[43]
  SPOT peptide array binding signal intensity: 31
[44]
  SPOT peptide array binding signal intensity: 1.75
[45]
  SPOT peptide array binding signal intensity: 38
[46]
  SPOT peptide array binding signal intensity: ≤ 0
[47]
  SPOT peptide array binding signal intensity: ≤ 0
[48]
  SPOT peptide array binding signal intensity: 328
[49]
  SPOT peptide array binding signal intensity: ≤ 0
[50]
  SPOT peptide array binding signal intensity: ≤ 0
[51]
  SPOT peptide array binding signal intensity: ≤ 0
[52]
  SPOT peptide array binding signal intensity: 17
[53]
  SPOT peptide array binding signal intensity: ≤ 0
[54]
  SPOT peptide array binding signal intensity: 1.17
[55]
  SPOT peptide array binding signal intensity: 334
[56]
  SPOT peptide array binding signal intensity: 9
[57]
  SPOT peptide array binding signal intensity: 5
[58]
  SPOT peptide array binding signal intensity: 148
[59]
  SPOT peptide array binding signal intensity: 3.75
[60]
  SPOT peptide array binding signal intensity: 26.5
[61]
  SPOT peptide array binding signal intensity: ≤ 0
[62]
  SPOT peptide array binding signal intensity: ≤ 0
[63]
  SPOT peptide array binding signal intensity: 5.5
[64]
  SPOT peptide array binding signal intensity: 5.5
[65]
  SPOT peptide array binding signal intensity: 67.8
[66]
  SPOT peptide array binding signal intensity: 9.25
[67]
  SPOT peptide array binding signal intensity: 70.5
[68]
  SPOT peptide array binding signal intensity: ≤ 0
[69]
  SPOT peptide array binding signal intensity: 2
[70]
  SPOT peptide array binding signal intensity: 31
[71]
  SPOT peptide array binding signal intensity: 9
[72]
  SPOT peptide array binding signal intensity: 2
[73]
  SPOT peptide array binding signal intensity: 1.5
[74]
  SPOT peptide array binding signal intensity: ≤ 0

Reference: the supplement of paper PMC4466140
